Screens from PubChem.
Most compounds without a hit are left out; they make up all but 21% or so of the library.
TDP1 cell CPT – DT40-hTDP1 cell growth loss with CPT; chicken DT40 Tdp1-/-;hTDP1 cells + 20 nM CPT, ATP luminescence, 48 h; Potency, µM (top dose mostly 46.2 µM), inactives show at the top dose activity change, negative = growth inhibition, usual class: inhibitors; hit rate 12% among 420,000; AID 686979; also: potency is read from the fitted curve at half-maximal effect; nearly all actives have a fitted effect of over 55% in size
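Chicken DT40 Tdp1-/- cells complemented with human TDP1, 400 cells/well, exposed to compounds plus 20 nM camptothecin for at least 48 h at 37 C; viability read as ATP content by CellTiter-Glo luminescence.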
ELG1 repair inh – inhibitors of ELG1-dependent DNA repair in HEK293T cells | HEK293T ELG1-luciferase reporter, luminescence, 16 h; DNA damage induced by 5-fluorouridine | Potency, µM (titrated, usually from 46.1 µM), for inactives: at the highest dose activity change, negative = inhibition, usual class: inhibitors | hit rate 2.3% among 330,000; also: potency is read from the fitted curve at half-maximal effect; nearly all actives have a fitted effect of over 55% in size
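DMSO vehicle served as the neutral condition. Each well held 2,000 cells given 5-fluorouridine plus compound; after 16 hr at 37 °C/5% CO2, ONE-Glo was added and luciferase measured 30 min later.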
DT40 TDP1 no CPT – qHTS for Inhibitors of human tyrosyl-DNA phosphodiesterase 1 (TDP1): qHTS in cells in absence of CPT | AID 686978, 2013 | DT40 Tdp1-/- hTDP1 cells, no CPT, ATP luminescence, 48 h | Potency, µM (highest dose often 46.2 µM), for inactives: at the top dose activity change, negative = growth inhibition, hits mostly inhibitors | hit rate 15% among 420,000; also: potency is read from the fitted curve at half-maximal effect; nearly all actives have a fitted effect of over 55% in size
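Stably hTDP1-transfected Tdp1-null chicken DT40 cells were treated with library compounds minus camptothecin and grown for at least 48 hr at 37 °C, after which cellular ATP was quantified by luminescence.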
IL-1B inflam inh – inflammasome signaling inhibition, IL-1 beta readout | THP-1 LPS/ATP IL-1B secretion, AlphaLISA, 16 h; active compounds read low | activity change, % at 57.5 µM | hit rate 4.7% among 360,000 | AID 743279; in the data active = activity change below about -50%; inconclusive = mostly about -30% to -49%
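Secreted IL-1B measured by AlphaLISA bead assay after 16 h compound exposure of THP-1 cells; compounds (final up to 57.5 uM) added 1 h before LPS (250 ng/mL) and ATP (1.25 mM) stimulation; lower signal means less secretion.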
RORg inh – ROR gamma (mouse) transcription inhibition. AID 2551. Drosophila S2 Gal4-RORgamma UAS-luciferase reporter, 20 h. hit rate 5.4% among 310,000. Potency, µM (top dose mostly 53.6 µM), inactives show at the top dose activity change, negative = inhibition, most hits filed as inhibitors; also: potency is read from the fitted curve at half-maximal effect; nearly all actives have a fitted effect of over 60% in size
Target sequence (P51450 whole entry, looked up, the tested form may be a part): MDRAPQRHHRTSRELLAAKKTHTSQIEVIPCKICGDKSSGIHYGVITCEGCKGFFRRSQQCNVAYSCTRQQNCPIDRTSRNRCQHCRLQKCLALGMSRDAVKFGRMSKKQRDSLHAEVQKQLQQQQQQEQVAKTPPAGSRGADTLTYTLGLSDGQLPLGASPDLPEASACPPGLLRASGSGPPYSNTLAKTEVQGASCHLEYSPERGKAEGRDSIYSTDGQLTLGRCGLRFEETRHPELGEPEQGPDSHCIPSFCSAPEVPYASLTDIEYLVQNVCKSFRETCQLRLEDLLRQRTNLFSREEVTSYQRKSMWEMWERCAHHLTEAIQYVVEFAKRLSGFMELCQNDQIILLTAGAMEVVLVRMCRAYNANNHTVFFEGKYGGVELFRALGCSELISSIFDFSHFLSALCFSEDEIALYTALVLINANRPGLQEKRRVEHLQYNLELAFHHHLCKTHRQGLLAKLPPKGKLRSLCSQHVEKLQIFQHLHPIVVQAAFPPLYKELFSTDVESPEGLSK
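A Gal4/UAS one-hybrid system in insect cells: metallothionein-promoter Gal4–ROR gamma fusion plus Photinus luciferase reporter. Copper sulfate 700 uM final, 20 hr ambient incubation, luminescent detection after 10 min with reagent.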
Gal4-VP16 FLuc – counter-screen for ROR gamma inhibitors: Gal4-VP16 reporter; Drosophila S2 Gal4-VP16 UAS-luciferase, luminescence, 20 h; Potency, µM (top dose mostly 53.6 µM), for inactives: top-dose activity, negative = inhibition, most hits filed as inhibitors; hit rate 3.5% among 310,000;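 also: Gal4-VP16 expression switched on by copper sulfate through the metallothionein promoter; potency is read from the fitted curve at half-maximal effect; nearly all actives have a fitted effect of over 50% in size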
Starred values were filed as active, the others as inactive; ? = inconclusive; / = no result given; [ ] = dose if it differs, or a comment. Unless noted, calls follow the shape of the dose curve; as a rule, active = well fitted curve in the direction sought with a large enough effect; inconclusive = small, poorly fitted or top-dose-only effect, or another doubt; inactive = no such curve, though single readings can be large; an effect the other way counts as inactive or inconclusive. % is scaled to controls: 0 for no effect and ±100 for the full control effect.

SMILES | TDP1 cell CPT | ELG1 repair inh | DT40 TDP1 no CPT | IL-1B inflam inh | RORg inh | Gal4-VP16 FLuc
Cn1c(-c2ccc(N)cc2)nc2ccccc21 | 7% | ? | 7% | -4 | -38% | -3%
Cc1ccccc1-n1ncc2c(SCC(=O)N3c4ccccc4CC3C)ncnc21 (stereo unspecified) | 29µM* | -17% | 20µM* | -92* | 24% | -8%
C=CCn1c(C)cc(C(=O)COC(=O)[C@@H](NC(=O)c2ccccc2Cl)C(C)C)c1C | ? | ? | ? | 19 | 14µM* | 13µM*
CCCc1nc2ccccc2n1C(CCSC)C(=O)NC(C)(C)C (stereo unspecified) | -18% | / | ? | 27 | / | /
O=C(O)Cc1cc(C(=O)Nc2ccc(Br)cc2)sc1-c1ccccc1 | / | 2% | / | / | 33% | -23%
CC(C)(C)C(=O)Nc1nnc(-c2ccncc2)o1 | -19% | 8% | 1% | 27 | 11µM* | 18µM*
CC(=O)Nc1ccc(Nc2nc3ccc(Cl)cc3n3cnnc23)cc1 | 6% | / | -11% | / | / | /
CCOc1ccc2c(c1)C(C)=CC(C)(C)N2S(=O)(=O)c1ccc(C)cc1 | ? | -1% | 6.5µM* | 26 | 4µM* | ?
COc1cc(OC)cc(N(C(=O)C2COc3ccccc3O2)C(C(=O)NC2CCCCC2)c2ccc(O)cc2)c1 (stereo unspecified) | ? | ? | ? | -60* | 42% | ?
C#CCN1C(=O)S/C(=C/c2cc(C)n(CC)c2C)C1=O | ? | ? | 21µM* | -6 | 12% | -6%
O=C(Nc1cccc(S(=O)(=O)N2CCCCCC2)c1)C1CCN(C(=O)c2ccc(Cl)cc2)CC1 | 18µM* | ? | ? | ? | / | /
CCn1c(SCC(=O)N(C)C)nc2cc(S(=O)(=O)N3CCOCC3)ccc21 | -10% | 22% | -8% | -2 | / | /
CCc1cc2ccccc2nc1Cl | 0% | 7% | 15% | -7 | -4% | 4%
Cc1cc(C)n(CCCNC(=O)c2ccc(C)o2)n1 | -1% | 10% | 2% | 10 | / | /
Cc1[nH]nc2c1C1(CCN(C(=O)OCc3ccccc3)CC1)C(C#N)=C(N)O2 | -4% | 2% | -6% | ? | 5µM* | ?
CCOc1cc(C2c3c(-c4ccccc4)n[nH]c3C(=O)N2c2ccc(C(=O)O)cc2)ccc1O (stereo unspecified) | 11% | -15% | 3% | 3 | 24% | -3%
CCc1nc2c(c(=O)[nH]1)C1(CCCC1)Cc1ccccc1-2 | -15% | 5% | -20% | -7 | 17% | -6%
Cc1ccc2nc(-c3ccc(NC(=O)CSc4ccccc4)cc3)[nH]c2c1 | 10µM* | ? | 16µM* | 34 | ? | ?
Clc1cccc(Cc2c(-c3cccc(Br)c3)nc3ccc(Cl)cn23)c1 | ? | / | ? | 0 | / | /
O=C(CSc1ccc(F)cc1)NC1CCCCC1 | 4% | ? | 5% | 10 | 0% | 7%
COc1ccc(OCCNC(=O)c2ccc3nc(C)c(N(C)C(=O)CCc4ccccc4)n3c2)cc1 | 23µM* | / | ? | -10 | / | /
Cc1cc2cc(CNC(=O)Nc3ccccc3)ccc2n1C | -4% | -8% | 1% | -26 | ? | -2%
CCOC(=O)N1CCN(c2ncnc3c2[nH]c2ccc(OC)cc23)CC1 | ? | ? | 23µM* | 0 | 0% | -16%
CCN(Cc1ccccc1)S(=O)(=O)c1cc(C(=O)NC(C)C2CC3CCC2C3)ccc1OC (stereo unspecified) | 16µM* | 6.5µM* | 15µM* | -2 | 21% | -10%
Cc1c(Cl)cccc1NC(=O)CCC(=O)N/N=C/c1ccc[nH]1 | -5% | -1% | 1% | -22 | ? | ?
SMILES | TDP1 cell CPT | ELG1 repair inh | DT40 TDP1 no CPT | IL-1B inflam inh | RORg inh | Gal4-VP16 FLuc
CS(=O)(=O)Nc1cccc(-c2ccc3ncnc(NCCN4CCOCC4)c3c2)c1 | ? | / | ? | / | ? | 24%
CCOc1ccc(NC(=O)C2CCCCN2S(=O)(=O)c2ccccc2)cc1 (stereo unspecified) | ? | -11% | ? | 17 | 26% | 0%
Cc1cccc(NC(=O)COC(=O)c2cccc3c2C(=O)c2ccccc2C3=O)c1C | ? | 21µM* | 16µM* | -19 | -39% | -15%
O=C1c2cccc3c(N4CCOCC4)c([N+](=O)[O-])cc(c23)C(=O)N1c1cccc2ccccc12 | 12µM* | -5% | 18µM* | -6 | 11% | -21%
Cc1ccnc(NC(=S)NC(=O)/C=C/c2ccco2)c1 | 10µM* | ? | 9.2µM* | 44 | 7.1µM* | 1.8µM*
COc1ccc(S(=O)(=O)NCC(=O)N(CC(=O)NCc2ccco2)Cc2ccccc2)cc1 | 2% | 2% | -27% | 1 | -1% | -2%
CCOCCCNC(=O)Nc1cc(C(=O)NCc2ccc(C(C)C)cc2)ccc1N1CCCC1 | 26µM* | / | ? | / | / | /
CCOC(=O)C1CCN(Cc2cc(=O)n3c(-c4ccccc4)csc3n2)CC1 | 13% | -18% | -2% | 4 | 6% | -2%
CCCCNC(=O)C1(C)CCCCN1CC(=O)c1ccc(OC)cc1 (stereo unspecified) | 16µM* | / | 26µM* | -10 | / | /
COc1ccc(-n2cc(CN(C)C(C)c3ccncn3)c(-c3cccc(F)c3)n2)cc1 (stereo unspecified) | ? | ? | ? | -51* | -33% | -14%
CC(C)(C)NC(=S)NNC(=O)c1cccc(Br)c1 | 5.8µM* | 2% | 6.5µM* | 10 | 4.5µM* | ?
